Drawing on PubChem BioAssay AID540326 (Broad Institute, 2011), this text covers outcome for one compound.

This experiment in a line: DiI-HDL fluorescence quenchers, cell-free, dose response, artefact control for SR-BI HDL uptake inhibitor project, biochemical, cherry-pick samples, plate reader fluorescence (AID 540326). To be noted: 30 min; series mostly up to 35 µM.

The other results are listed elsewhere or left out. Active and inactive are the calls of the source.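 Rule for the calls: active = quenching, a falling signal, with AC50 below a set limit tied to the top valid dose (actives reach about 32 µM in these data); inconclusive = no clear call, values can overlap the other calls; inactive = rising signal, and the rest.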

`CC(=O)OC1C2(CC3N4C(=O)C5(CO)SSC4(CC31O)C(=O)N5C)OC(C)C(C)(C)C2=O` (stereo unspecified): the compound was called inactive.
